# High-throughput results as filed in PubChem.
# Most compounds without a hit are left out; they make up all but 9% or so of the library.
# G9a block – blocks human histone lysine methyltransferase G9a; Potency, µM (titrated, usually from 102 µM), without a hit: at the top dose activity, negative = inhibition, usual class: inhibitors; G9a H3K9 monomethylation, AlphaScreen, 2 h; Q96KQ7; 350,000 compounds, 8.8% hits; also: % is scaled to controls: 0 for no effect and ±100 for the full control effect; nearly all actives have a fitted effect of over 75% in size
# Target sequence (Q96KQ7 913-1193 limits assumed): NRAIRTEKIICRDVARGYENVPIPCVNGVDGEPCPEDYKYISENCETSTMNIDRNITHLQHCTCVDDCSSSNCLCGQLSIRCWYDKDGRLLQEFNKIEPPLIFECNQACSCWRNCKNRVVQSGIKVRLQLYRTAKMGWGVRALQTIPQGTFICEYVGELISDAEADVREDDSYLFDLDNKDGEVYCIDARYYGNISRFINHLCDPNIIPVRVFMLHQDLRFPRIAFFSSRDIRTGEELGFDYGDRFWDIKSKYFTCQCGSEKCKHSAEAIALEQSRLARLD
#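 Chemiluminescent proximity detection of H3K9 monomethylation, read after 10 min bead incubation in the dark. Reaction: 20 nM G9a, 500 nM biotin-H3K9 peptide, 20 uM SAM cofactor, 2 h, room temperature, following 15 min enzyme-compound preincubation.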
# ALOX12 inh – ALOX12 (human) lipoxygenase inhibition; purified 12hLO, xylenol orange hydroperoxide absorbance; Potency, µM (doses to about 108 µM), without a hit: at the highest dose activity change, negative = inhibition, most hits filed as inhibitors; 580,000 compounds, 1.1% hits; AID 1671190; P18054; also: % is scaled to controls: 0 for no effect and ±100 for the full control effect
#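 Purified human 12hLO at 150 nM in 25 mM Hepes, 0.01% Triton X-100, pH 7.0, preincubated 15 min at room temperature with compound. Reaction started with 40 uM arachidonic acid, 30 min at room temperature. Hydroperoxide measured by Fe-xylenol orange, 573/405 nm absorbance ratio.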
# JMJD2A Tudor – blocks the human JMJD2A Tudor domain | O75164 | AlphaScreen JMJD2A-Tudor / H3K4me3 peptide binding | Potency, µM (series often up to 114 µM), without a hit: at the highest dose activity change, negative = inhibition, hits mostly inhibitors | 390,000 compounds, 4.4% hits | AID 504339; also: % is scaled to controls: 0 for no effect and ±100 for the full control effect; nearly all actives have a fitted effect of over 50% in size
# BAZ2B block – inhibitors of human BAZ2B bromodomain | Q9UIF8 | AlphaScreen BAZ2B-H3K14Ac peptide displacement | Potency, µM (titrated, usually from 114 µM), for inactives: at the highest dose activity change, negative = inhibition, actives largely listed as inhibitors | 360,000 compounds, 4.4% hits | AID 504333; also: % is scaled to controls: 0 for no effect and ±100 for the full control effect; nearly all actives have a fitted effect of over 60% in size
#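 Compounds, titrated to a top concentration of 110 uM, were incubated 30 min at room temperature with preformed BAZ2B/acetyl-K14 H3 peptide complex (50 nM each). Proximity signal was measured by AlphaScreen after 20 min with beads.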
# PLK1 PBD inh – blocks phosphopeptide binding to human PLK1 polo-box domain | 360,000 compounds, 2.8% hits | AID 720504 | Plk1 PBD binding of FITC phosphopeptide, fluorescence polarization | Potency, µM, for inactives: max response, negative = inhibition, usual class: inhibitors | P53350; also: series mostly up to about 57 µM; % is scaled to controls: 0 for no effect and ±100 for the full control effect; nearly all actives have a fitted effect of over 65% in size
# HP1b binding inh – blocks HP1-beta chromodomain binding to methylated histone tails; AlphaScreen HP1-beta / biotin-H3K9me3 peptide binding; Potency, µM (titrated, usually from 114 µM), for inactives: at the highest dose activity change, negative = inhibition, usual class: inhibitors; 390,000 compounds, 0.56% hits; AID 540317; also: nearly all actives have a fitted effect of over 70% in size
# Target sequence (P83916 whole entry, looked up): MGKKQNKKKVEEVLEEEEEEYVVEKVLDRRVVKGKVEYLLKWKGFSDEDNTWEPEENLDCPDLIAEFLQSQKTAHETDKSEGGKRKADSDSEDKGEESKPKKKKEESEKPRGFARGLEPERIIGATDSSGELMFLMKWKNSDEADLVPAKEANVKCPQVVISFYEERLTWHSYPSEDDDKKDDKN
#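 AlphaScreen: HP1-beta (50 nM) preformed 30 min with biotin-H3(1-18)K9me3 peptide (50 nM) in PBS pH 7.4, 0.01% Tween-20. Compound added for 30 min at RT, then streptavidin donor/nickel chelate acceptor beads (10 ug/mL) for 30 min.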
# * marks the source's active call; other numbers are inactive results; ? = inconclusive; . = not tested or not shown; ! = a repeat was not active; [ ] = remark or other dose. Calls follow the shape of the dose curve; as a rule, active = well fitted curve in the direction sought with a large enough effect; inconclusive = small, poorly fitted or top-dose-only effect, or another doubt; inactive = no such curve, though single readings can be large; an effect the other way counts as inactive or inconclusive. Potency is read from the fitted curve at half-maximal effect.
SMILES,G9a block,ALOX12 inh,JMJD2A Tudor,BAZ2B block,PLK1 PBD inh,HP1b binding inh
O=C1C2C3CCC(C3)C2C(=O)N1Cc1ccco1 (configuration not stated),-2.8%[59 µM],-16.1%,-10.4%,-16.3%,2.1%,43.2%
C=CCC1CCCC(=O)N2CC[C@H](O)C12 (some centres not stated),79.4µM*!,-22.2%,-25.0%,-5.4%,-26.8%,9.1%
O=C(CC1C[C@H](C(=O)N2CCOCC2)[C@@]2(CCC3CCCC3)c3[nH]c4ccccc4c3CCN2C1=O)NCc1ccco1 (some centres not stated),.,?,-7.5%,.,-0.9%,42.8%
Cc1nc2c(ccc3c(C)c(C)[nH]c32)s1,.,28.2µM*,.,.,.,.
Cc1n[nH]c(=O)c2c(NC(=O)COC(=O)Cc3ccc(Cl)cc3Cl)oc(C)c12,7.7%[0.501 µM],-3.7%,-13.6%,8.3%,-7.6%,36.8%
O=C(O)c1cc(N(Cc2ccccc2O)Cc2ccccc2O)ccc1O,.,?,50.1µM*,.,.,-28.3%
Cc1cc(N2CCN(C)CC2)nc(=S)[nH]1,39.8µM*,1.9%,-9.0%,-29.5%,-1.2%,54.2%
CCCc1nc2cccnc2n1C1CCN(C(=O)Cn2nccc2C)CC1,.,-3.9%,.,.,.,.
CN(Cc1ccccc1)C(=O)C1CCN(Cc2cc3ccccc3n2Cc2ccccc2)CC1,-27.1%[59 µM],44.7µM*,-14.3%,-21.2%,.,19.8%
CCOC(=O)C(=O)Nc1nnc(C2CCCCC2)s1,8.91µM*,?,-7.9%,-13.7%,23.8µM*,-9.9%
COc1cccc(/C=C/C(=O)OCC(=O)Nc2cccc(S(=O)(=O)N3CCCCC3)c2)c1OC,70.8µM*,-8.2%,-23.3%,-3.0%,1.8%,22.6%
Cc1ccc(Nc2nnc(SCC(=O)Nc3ccnn3C3CCCC3)s2)cc1Cl,.,-3.8%,.,.,.,.
COC(=O)C1CCC/C(=C\c2ccc(Cl)cc2)C1=O (configuration not stated),.,-16.1%,.,.,.,.
O=C(CCC[C@H]1NC[C@@H]2C[C@H]1CN(Cc1ccccc1)C2)NCCc1cccnc1,.,19.3%,.,.,.,.
CCC(=O)c1sc(Nc2ccc(Cl)cc2C)nc1N,.,-19.9%,.,.,.,.
Cc1c(Cl)cccc1NC(=S)/C(=C(\[O-])c1ccc(Cl)s1)[n+]1ccccc1,?,?,44.7µM*,?,-11.4%,?
Fc1ccc(-c2csc(=S)[nH]2)cc1,?,7.94µM*!,22.4µM*,50.1µM*,23.8µM*,-25.0%
OC(c1ccc2c(c1)OCO2)c1nccc2ccccc12 (configuration not stated),44.7µM*,?,?,-23.9%,-4.4%,54.1%
O=C1CSC(=S)N1c1ccccc1,.,-5.5%,-13.2%,.,2.9%,28.4%
CCOC(=O)c1cc(S(=O)(=O)Nc2ccc(OC)c(Cl)c2)[nH]n1,8.91µM*,?,-33.9%,56.2µM*,.,11.8%[57 µM]
CCOc1cc(N2CCOCC2)c(OCC)cc1NC(=O)CSc1nccc(C)n1,-50.9%,0.3%,-24.5%,-22.8%,-9.8%,11.8%
Cc1cc(C)cc(NC(=O)C2CCN(C(=O)c3cnn(-c4ccccc4)c3-n3cccc3)CC2)c1,1.2%[59 µM],-1.3%,-20.8%,-23.2%,.,25.2%
CCOc1ccc(Nc2nc(C)c(NC(=O)c3cccc(OC)c3)c(Nc3ccc(OCC)cc3)n2)cc1,11.2µM*,?,?,?,.,-9.3%
O=C(Nc1ccc(N2CCCC2)c(Cl)c1)c1ccc([N+](=O)[O-])cc1,-8.8%[59 µM],?,-27.5%,3.2%,23.8µM*,-3.0%
C/C(=N\N1C(=O)c2ccccc2NC1c1ccccc1)c1ccccc1O (configuration not stated),14.1%,1.6%,-4.3%,-24.6%,-1.1%,46.3%
SMILES,G9a block,ALOX12 inh,JMJD2A Tudor,BAZ2B block,PLK1 PBD inh,HP1b binding inh
O=C(NC1CCN(Cc2ccccc2)CC1)c1cc(-c2ccccn2)nc2ccccc12,-4.4%[59 µM],0.0%,-5.3%,-7.6%,1.7%,25.7%
C=CCn1c(C)cc(C(=O)COc2ccc(N(C)S(=O)(=O)c3ccc(NC(C)=O)cc3)cc2)c1C,.,4.6%,-18.5%,.,5.3%,8.8%
CCN1CCN(c2ccc(S(=O)(=O)N3CCCCC3)cc2NC(=O)c2ccccc2)CC1,10µM*,?,-15.2%,-11.0%,4.3%,21.3%
Cn1c(=O)[nH]c(=O)c2[nH]c(CO)nc21,.,?,?,.,2.8%,19.3%
CCOc1ccc(S(=O)(=O)NCc2ccc(C)cc2)c2cccnc12,12.3%,13.2%,-17.0%[57.1 µM],38.1%,-6.2%,25.3%
CC(C)CN(C(=O)/C=C/c1nc2ccccc2s1)C1CCS(=O)(=O)C1 (configuration not stated),56.2µM*,-0.2%,-21.4%,3.1%,-7.8%,0.2%
NC(CO)C(=O)NNCc1ccc(O)c(O)c1O (configuration not stated),1.41µM*,44.1%,10µM*,4.47µM*,6.7µM*,?
CCOC(=O)c1ccccc1NC(=O)Cn1ccn2nc(-c3ccc(Cl)cc3)cc2c1=O,.,0.0%,.,.,.,.
NNc1nc2sc3c(c2c(=O)n1-c1ccccc1)CCCC3,50.1µM*,72.3%,-27.5%,-5.9%,-5.0%,6.1%
COc1ccc(Nc2cnn(-c3nc4ccccc4s3)c(=O)c2Cl)cc1,-10.0%[59 µM],-4.8%,-19.7%,-31.8%,11.9µM*,19.5%
Fc1cc(Br)ccc1NC(=S)NCc1cccs1,.,25.1µM*,.,.,.,.
Cc1oc(C(=O)O)cc1CSCc1ccoc1C(=O)O,44.7µM*,19.0%,?,?,-28.3%,12.9%
CCN(CC)c1ccc(NC(=O)CCCCC(=O)Nc2ccc(N(CC)CC)cc2)cc1,.,21.7%,-30.6%,.,1.2%,7.7%
COc1ccc(-c2nnc(SCC(=O)Nc3cc(C)on3)n2N)cc1OC,50.1µM*,11.6%,-17.1%,-4.8%,-8.6%,36.6%
Nc1cc(C(=O)O)ccc1N1CCCCCC1,-6.3%[59 µM],3.4%,-11.0%,-25.1%,-8.8%,14.1%
O=C(NCc1c[nH]c2ccccc12)c1ccccc1,.,?,-13.5%,.,-9.1%,-4.8%
CSCCC(NC=C1C(=O)OC(C)(C)OC1=O)C(=O)O (configuration not stated),-11.2%,0.9%,79.4µM*,-30.1%,-7.6%,15.2%
O=C(COc1ccccc1)N[C@H]1CO[C@H]2[C@@H]1OC[C@@H]2Nc1nccc(-c2ccco2)n1,.,95.7%[176 µM],.,.,.,.
